Growth data for seven compounds are collected here from PubChem BioAssay (NCI).

Molecules are shown by their SMILES. About 83,000 compounds went through this panel and 20% of them were active in at least one assay; those are over-represented in the sample as a whole.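 Results are percent growth after 48 hours of single-concentration exposure. 100 means growth as in untreated cells, lower positive values show inhibition; negative values down to -100 show cell death.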 Values without a mark were called inactive. The source made the active and inactive calls. How the source made its calls: active means growth percent below 10; inactive means the rest.

What all share (test): NCI-60 one-dose screen, 48 h (100 = growth as untreated, 0 = no growth, -100 = all killed)
Details in all cases: 10 µM unless noted

The subject of test [1] is NCI-H23 lung.
Test [2] has as its system NCI-H226 lung.
For test [3], the system named is NCI-H322M lung.
Test [4] has as its system HOP-62 NSCLC.
Test [5] concerns NCI-H460 lung.
The subject of test [6] is HOP-92 NSCLC.
In test [7] the test system is NCI-H522 lung.
The subject of test [8] is A549/ATCC NSCLC.
Test [9] deals with 786-0 renal.
For test [10], the system named is COLO 205 colon.
Test [11] has as its system DU-145 prostate.
In test [12] the test system is K-562 leukemia.
The test system of test [13] is MALME-3M melanoma.
Test [14] deals with MDA-MB-231 breast.
In test [15] the test system is RXF 393 renal.
Test [16] concerns SF-268 CNS.
Test [17] has as its system SF-295 CNS.
Test [18] has as its system SF-539 CNS.
Test [19] deals with UACC-257 melanoma.
The test system of test [20] is M14 melanoma.

`C=C(CN=[N+]=[N-])[C@@H]1CC[C@]2(C)[C@H](CC[C@@H]3[C@H]4[C@H]5OC(=O)[C@@]4(CCC5(C)C)CC[C@]32C)[C@@]1(C)CCC#N`: the growth is 82.2% [100 µM] in test [1]; 83.1% [100 µM] in [2]; 96.9% [100 µM] in [3]; 90.9% [100 µM] in test [4]; 73.5% [100 µM] in test [5]; 65% [100 µM] in test [6]. Moreover, the growth in test [7] was 70.2% [100 µM]; in [8] it was 78.6% [100 µM]; in test [9], 87.9% [100 µM]; in test [10], 100% [100 µM]; in test [11], 98.2% [100 µM]; in [12] it was 45.6% [100 µM]. The growth is 90.1% [100 µM] in test [13]; 48.9% [100 µM] in test [14]; 108% [100 µM] in test [15]; 92.9% [100 µM] in test [16]; 96.7% [100 µM] in test [17]; 88% [100 µM] in test [18]. The growth is 77.2% [100 µM] in test [19] and 69.1% [100 µM] in test [20].
Consider `ClC1=C(Cl)C(Cl)=C(Cl)C1=Cc1ccccc1`, for which the growth was -58.6% (active) in [1]; -73% (active) in test [2]; -13.2% (active) in [3]; -32.7% (active) in test [4]; -52.6% (active) in test [5]; -49.1% (active) in test [6]. Besides, the growth in test [7] was -51.1% (active); in test [8], -0.255% (active); in test [9], -90.3% (active); in test [10], -55.6% (active); in test [11], -76.4% (active); in test [12], 1.01% (active). Also, the growth in test [13] is -53.7% (active); in test [14], -21% (active); in [15], -91.4% (active); in test [16], -44.9% (active); in test [17], -30.1% (active); in [18], -43.6% (active). Besides, the growth in test [19] was -66.7% (active); in [20] it was -93.1% (active).
Consider `COc1cc(NCc2cn(-c3ccc(C(=O)O)cc3)nc2-c2ccc(C(=O)O)cc2)cc(OC)c1OC`, for which the growth in [1] is 107%; in test [2], 99.3%; in [3], 93.9%; in test [4], 98.6%; in test [5], 99.9%; in test [6], 68.1%. The growth in test [7] was 101%; in [8] it was 102%; in test [9] it was 90.8%; in test [10], 108%; in [11] it was 93.8%; in [12] it was 107%. Moreover, the growth is 80.8% in test [13]; 76.4% in test [14]; 105% in test [15]; 95.6% in [16]; 102% in [17]; 90.2% in test [18]. Also, the growth in test [19] is 99.7%; in test [20], 96.5%.
Regarding `C=C(CC(=O)OC)C(C)=O`, the growth in test [1] was 105%; in [2], 104%; in test [3] it was 119%; in [4] it was 98.7%; in test [5], 111%; in test [6], 112%. The growth was 101% in test [7]; 114% in test [8]; 106% in test [9]; 116% in [10]; 107% in [11]; 106% in test [12]. In addition, the growth in test [13] is 128%; in test [14], 94.8%; in [15], 112%; in [16], 106%; in [17] it was 106%; in test [18], 120%. In addition, the growth was 118% in test [19] and 119% in test [20].
As for `O=[N+]([O-])c1cccc(/C=C/c2ccc3ccccc3n2)c1`, the growth in test [1] is 85.8%; in test [2] it was 82.9%; in test [3] it was 74.3%; in test [4], 55.5%; in test [5], 77.1%; in [6], 66.6%. In addition, the growth was 47.5% in test [7]; 79.5% in test [8]; 70.4% in [9]; 91.7% in test [10]; 71.4% in test [11]; 94.7% in test [12]. For the same compound, the growth in test [13] is 68.5%; in [14], 45.7%; in test [15] it was 62.1%; in [16], 72.9%; in test [17], 53.2%; in test [18], 78.1%. Moreover, the growth is 74.8% in test [19] and 82.3% in test [20].
For the compound `C1=C[C@H]2O[C@@H]1c1ccc3[nH]ccc3c12`, the growth was 96% in test [1]; 101% in test [2]; 110% in [3]; 96.6% in test [4]; 102% in test [5]; 120% in test [6]. For the same compound, the growth in [7] was 41.7%; in test [8] it was 89.4%; in test [9] it was 106%; in [10] it was 110%; in test [11] it was 116%; in test [12] it was 53.3%. Moreover, the growth in test [13] is 102%; in test [14], 93.4%; in [15], 92.5%; in [16], 104%; in test [17] it was 103%; in test [18], 107%. For the same compound, the growth is 91.6% in test [19] and 86.3% in test [20].
Consider `CCN(CC)c1ccc(/C=C/C=C2\NC(=O)NC2=O)cc1`, for which the growth in [1] is 49.8%; in [2] it was 69%; in [3], 63.3%; in [4], 45.3%; in [5], 19.7%; in [6] it was 31.1%. In addition, the growth in test [7] was -36% (active); in test [8], 37.2%; in [9] it was 9.14% (active); in test [10] it was 33.7%; in test [11], 40.8%; in [12], 13.9%. The growth in [13] is 51.8%; in test [14], 64.1%; in test [15] it was 2.31% (active); in test [16] it was 54.8%; in [17], 24.1%; in test [18] it was 10.4%. The values for the growth in test [19] and in test [20] were 43% and 17.7%, respectively.
